Measured values taken from PubChem BioAssay (NCATS).
Inconclusive results are not listed. The source made the active and inactive calls. Calls come from the whole dose curve; as a rule, active = well fitted curve in the direction sought with a large enough effect; inconclusive = small, poorly fitted or top-dose-only effect, or another doubt; inactive = no such curve, though single readings can be large; an effect the other way counts as inactive or inconclusive.

Tests used:
[1] = Quantitative High-Throughput drug screen in 47 multiple myeloma cell lines against the NCATS MIPE library collection: INA6_PLB cell viability assay (AID 1918965; note: nearly all actives have a fitted effect of over 55% in size; note: potency is the fitted concentration of half-maximal effect)
How it was run: (§1)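 Luminescent ATP measurement with CellTiter-Glo gives viability, scaled between DMSO-only wells (100%) and media-only wells (0%). Cells, 500 per well, faced library compounds for 48 hours at 37C.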

[2] = Quantitative High-Throughput drug screen in 47 multiple myeloma cell lines against the NCATS MIPE library collection: KMS27_JCRB cell viability assay (AID 1918970); conditions: KMS27 myeloma cells, CellTiter-Glo ATP viability, 48 h; viability (% of DMSO): at 45.8 µM (top of the series); note: nearly all actives have a fitted effect of over 30% in size; note: potency is the fitted concentration of half-maximal effect
How it was run: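 Each line is seeded at 500 cells per well and treated with library compounds for 48 hours under 37 °C, 5% CO2. CellTiter-Glo is then added for 5 min at room temperature before median relative luminescence is recorded.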

[3] = Quantitative High-Throughput drug screen in 47 multiple myeloma cell lines against the NCATS MIPE library collection: KMS12BM_JCRB cell viability assay (AID 1918971); note: nearly all actives have a fitted effect of over 35% in size; note: potency is the fitted concentration of half-maximal effect
How it was run: (§2)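 Myeloma cell lines, 500 cells per well, exposed to MIPE 4.0 library compounds for 48 h at 37C, 5% CO2. Viability from ATP by CellTiter-Glo luminescence; normalised to DMSO (100%) and media-only (0%) wells.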

[4] = Quantitative High-Throughput drug screen in 47 multiple myeloma cell lines against the NCATS MIPE library collection: KMS26_JCRB cell viability assay (AID 1918975); note: nearly all actives have a fitted effect of over 45% in size; note: potency is the fitted concentration of half-maximal effect
How it was run: as §2

[5] = Quantitative High-Throughput drug screen in 47 multiple myeloma cell lines against the NCATS MIPE library collection: OCIMY1_PLB cell viability assay (AID 1918979); note: nearly all actives have a fitted effect of over 35% in size; note: potency is the fitted concentration of half-maximal effect
How it was run: (§3)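 qHTS format: cells plated (500/well), pin-dosed with MIPE 4.0 compounds, kept 48 h at 37 °C. Readout was CellTiter-Glo luminescence, median RLU.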

[6] = Quantitative High-Throughput drug screen in 47 multiple myeloma cell lines against the NCATS MIPE library collection: JJN3_DSMZ cell viability assay (AID 1918966; note: nearly all actives have a fitted effect of over 50% in size; note: potency is the fitted concentration of half-maximal effect)
How it was run: (§4)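 CellTiter-Glo luminescence (ATP) after 48 h compound exposure, 37C/5% CO2; 500 cells/well; MIPE 4.0 approved/investigational drugs pinned in; DMSO = 100%, media only = 0% viability.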

[7] = Quantitative High-Throughput drug screen in 47 multiple myeloma cell lines against the NCATS MIPE library collection: H1112_PLB cell viability assay (AID 1918967; note: nearly all actives have a fitted effect of over 30% in size; note: potency is the fitted concentration of half-maximal effect)
How it was run: as §4

[8] = Quantitative High-Throughput drug screen in 47 multiple myeloma cell lines against the NCATS MIPE library collection: MOLP8_DSMZ cell viability assay (AID 1918977); note: nearly all actives have a fitted effect of over 45% in size; note: potency is the fitted concentration of half-maximal effect
How it was run: as §3

[9] = Quantitative High-Throughput drug screen in 47 multiple myeloma cell lines against the NCATS MIPE library collection: NCIH929_DSMZ cell viability assay (AID 1918978); note: nearly all actives have a fitted effect of over 35% in size; note: potency is the fitted concentration of half-maximal effect
How it was run: as §3

[10] = Quantitative High-Throughput drug screen in 47 multiple myeloma cell lines against the NCATS MIPE library collection: JIM3_ECACC cell viability assay (AID 1918963; note: nearly all actives have a fitted effect of over 35% in size; note: potency is the fitted concentration of half-maximal effect)
How it was run: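 qHTS of the MIPE 4.0 collection: 500 myeloma cells/well, 48 h drug exposure at 37C in 5% CO2, then CellTiter-Glo for 5 min at room temperature before luminescence reading.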

[11] = Quantitative High-Throughput drug screen in 47 multiple myeloma cell lines against the NCATS MIPE library collection: MMM1_PLB cell viability assay (AID 1918976)
How it was run: as §3

[12] = Quantitative High-Throughput drug screen in 47 multiple myeloma cell lines against the NCATS MIPE library collection: Karpas25_ECACC cell viability assay (AID 1918968; note: nearly all actives have a fitted effect of over 35% in size; note: potency is the fitted concentration of half-maximal effect)
How it was run: as §4

[13] = Quantitative High-Throughput drug screen in 47 multiple myeloma cell lines against the NCATS MIPE library collection: KMS12PE_JCRB cell viability assay (AID 1918972); note: potency is the fitted concentration of half-maximal effect; nearly all actives have a fitted effect of over 30% in size
How it was run: as §1

[14] = Quantitative High-Throughput drug screen in 47 multiple myeloma cell lines against the NCATS MIPE library collection: MM1S_ATCC cell viability assay (AID 1918980); note: nearly all actives have a fitted effect of over 45% in size; note: potency is the fitted concentration of half-maximal effect
How it was run: as §3

[15] = Quantitative High-Throughput drug screen in 47 multiple myeloma cell lines against the NCATS MIPE library collection: JIM1_ECACC cell viability assay (AID 1918964)
How it was run: as §4

[16] = Quantitative High-Throughput drug screen in 47 multiple myeloma cell lines against the NCATS MIPE library collection: KMS20_JCRB cell viability assay (AID 1918973); note: potency is the fitted concentration of half-maximal effect; nearly all actives have a fitted effect of over 45% in size
How it was run: as §4

Measured: Potency

O=C1Nc2ccc(I)cc2C1=Cc1cc(Br)c(O)c(Br)c1
inactive: [5]
active: [1] 2.96 µM | [2] 10.5 µM | [3] 16.6 µM | [4] 16.6 µM

c1ccc(CNc2nc(N3CCOc4ccccc43)nc3c2CCCC3)cc1
inactive: [6] | [7] | [8] | [9]

Cn1c(=O)c(Oc2ccc(F)cc2F)cc2cnc(NC3CCOCC3)nc21
active: [3] 16.6 µM | [11] 1.87 µM
inactive: [10] | [7] | [2] | [9]

Cn1cnc(-c2cc3nccc(Oc4ccc(NC(=S)NC(=O)Cc5ccccc5)cc4F)c3s2)c1
inactive: [5]
active: [1] 6.62 µM | [6] 16.6 µM | [2] 23.5 µM

COc1ccc2ccc(=O)oc2c1CC=C(C)C
active: [6] 11.8 µM | [12] 20.9 µM | [3] 13.2 µM | [13] 20.9 µM | [4] 10.5 µM | [11] 16.6 µM | [8] 8.33 µM | [5] 23.5 µM | [14] 2.96 µM
inactive: [10] | [9]

NCc1c[nH]c(=S)n1[C@H]1CCc2c(F)cc(F)cc2C1
active: [12] 23.5 µM | [2] 11.8 µM | [3] 13.2 µM | [13] 14.8 µM | [4] 20.9 µM | [8] 18.7 µM | [14] 23.5 µM
inactive: [5]

Cc1nc2c([nH]1)CCN(C(=O)c1ccc(NC(=O)c3ccccc3-c3ccccc3)cc1)c1ccccc1-2
inactive: [15] | [6] | [7] | [2] | [4] | [14]

O=C1C(CCC(O)c2ccc(F)cc2)C(c2ccc(O)cc2)N1c1ccc(F)cc1 (stereo not given)
inactive: [15] | [1] | [7] | [12] | [3] | [4] | [9] | [5]
active: [13] 20.9 µM

Cn1cc(-c2ccc3nnc(Sc4ccc5ncccc5c4)n3n2)cn1
active: [13] 5.26 µM | [11] 16.6 µM | [14] 4.18 µM
inactive: [10] | [7] | [5]

COc1cc(Nc2nc3ccccc3nc2NS(=O)(=O)c2ccc(NC(=O)c3ccc(C)c(OC)c3)cc2)cc(OC)c1
active: [10] 13.2 µM | [1] 16.6 µM | [16] 23.5 µM | [4] 11.8 µM | [9] 14.8 µM | [14] 20.9 µM

CC(=O)N1CCN(c2ccc(OCc3nn(C)c(C)c3-c3cccc4c(CCCOc5cc(C)c(Cl)c(C)c5)c(C(=O)O)n(Cc5cccnc5)c34)cc2)CC1
inactive: [5]
active: [1] 1.66 µM | [7] 7.43 µM | [12] 3.32 µM | [2] 8.33 µM | [13] 18.7 µM | [16] 2.96 µM | [4] 18.7 µM | [8] 20.9 µM | [9] 2.96 µM | [14] 14.8 µM

C=CC(=O)Nc1cccc(Sc2nc(Nc3ccc(N4CCN(C)CC4)cc3)ncc2Cl)c1
active: [6] 37.2 µM | [14] 18.7 µM

O=[N+]([O-])c1ccc(Nc2ccccc2-c2ccccc2)c2nonc12
inactive: [5]
active: [1] 26.4 µM | [7] 18.7 µM

COC(=O)[C@H](c1ccccc1Cl)N1CCc2sccc2C1
active: [6] 20.9 µM
inactive: [10] | [3] | [4] | [5]

C[C@@H](O[C@H]1OCCN(Cc2n[nH]c(=O)[nH]2)[C@@H]1c1ccc(F)cc1)c1cc(C(F)(F)F)cc(C(F)(F)F)c1
inactive: [2]
active: [10] 23.5 µM | [1] 20.9 µM | [3] 18.7 µM | [4] 18.7 µM

C[C@H](CCC(=O)O)[C@H]1CC[C@H]2[C@H]3[C@@H](CC[C@]12C)[C@@]1(C)CC[C@@H](O)C[C@H]1C[C@@H]3O
inactive: [10] | [1] | [3] | [4] | [9] | [5] | [14]
active: [2] 20.9 µM | [11] 1.66 µM
